ClpP mod – qHTS Assay for Activators of ClpP. hit rate 1.9% among 340,000. ATP-dependent Clp protease proteolytic subunit (Bacillus subtilis (strain 168)), P80244. purified B. subtilis ClpP, FRET peptide cleavage, 20 min. Potency, µM (titrated, usually from 57.5 µM), for the others: at the highest dose activity change, negative = active; active = well fitted falling curve with a large enough effect; inconclusive = small, poorly fitted or top-dose-only effect; inactive = no such curve, though single readings can be large or run the other way; note: the source files actives as falling curves though it sought activators and does not explain the sign; nearly all actives have a fitted effect of over 65% in size
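ClpP 10 microg/mL final, pH 8 Tris/KCl buffer with BSA, glycerol, Tween-20; compound pinned in; FRET-FV substrate; RT 20 min; Ex320/Em430; ΔFRET vs ADEP 5.8 microM, DMSO, no enzyme.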
TDP1 inh – blocks human tyrosyl-DNA phosphodiesterase 1. hit rate 0.28% among 350,000. recombinant TDP1, AlphaScreen DNA substrate cleavage. Q9NUW8. AID 485290. Potency, µM (doses to about 130 µM), without a hit: top-dose activity change, negative = inhibition, hits mostly inhibitors; note: % is set by controls: 0 for no effect and ±100 for the full control effect; nearly all actives have a fitted effect of over 40% in size
Target sequence (Q9NUW8 whole entry, looked up): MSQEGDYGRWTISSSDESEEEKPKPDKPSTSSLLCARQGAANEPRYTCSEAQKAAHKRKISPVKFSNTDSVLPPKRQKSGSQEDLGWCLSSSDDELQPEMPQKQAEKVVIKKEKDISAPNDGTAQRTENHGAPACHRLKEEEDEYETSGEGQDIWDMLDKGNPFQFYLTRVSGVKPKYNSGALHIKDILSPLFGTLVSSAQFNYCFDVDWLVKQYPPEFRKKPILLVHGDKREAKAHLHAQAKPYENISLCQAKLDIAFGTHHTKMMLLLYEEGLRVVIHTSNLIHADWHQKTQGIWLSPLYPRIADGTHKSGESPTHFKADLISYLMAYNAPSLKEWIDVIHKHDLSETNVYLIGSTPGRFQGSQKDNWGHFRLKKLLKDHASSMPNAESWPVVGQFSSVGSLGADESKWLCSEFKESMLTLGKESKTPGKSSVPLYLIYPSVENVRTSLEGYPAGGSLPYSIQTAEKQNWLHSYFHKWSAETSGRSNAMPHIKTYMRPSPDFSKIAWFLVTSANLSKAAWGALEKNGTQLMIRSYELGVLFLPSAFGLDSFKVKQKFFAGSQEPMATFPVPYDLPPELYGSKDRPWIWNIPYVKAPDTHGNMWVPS
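Steps: enzyme plus compound, 15 min RT; add biotin/phosphotyrosine-FITC oligonucleotide (15 nM final), react 5 min; add donor/acceptor beads (10 ug/ml final), 10 min; read AlphaScreen. Tdp1 at 1 nM final.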
TDP1 cell noCPT – qHTS for Inhibitors of human tyrosyl-DNA phosphodiesterase 1 (TDP1): qHTS in cells in absence of CPT | DT40 Tdp1-/- hTDP1 cells, no CPT, ATP luminescence, 48 h | Potency, µM (series often up to 46.2 µM), without a hit: top-dose activity change, negative = growth inhibition, most hits filed as inhibitors | hit rate 15% among 420,000 | AID 686978, 2013; note: % is set by controls: 0 for no effect and ±100 for the full control effect; nearly all actives have a fitted effect of over 55% in size
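Compound effects on proliferation are scored in DT40 Tdp1-/-;hTDP1 cells in the absence of CPT. ATP levels (CellTiter-Glo luminescence) are recorded after a ≥48 hr, 37 °C incubation.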
DT40 TDP1 CPT – DT40-hTDP1 cell growth loss with CPT; chicken DT40 Tdp1-/-;hTDP1 cells + 20 nM CPT, ATP luminescence, 48 h; Potency, µM (doses to about 46.2 µM), without a hit: top-dose activity change, negative = growth inhibition, hits mostly inhibitors; hit rate 12% among 420,000; AID 686979; note: % is set by controls: 0 for no effect and ±100 for the full control effect; nearly all actives have a fitted effect of over 55% in size
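Cell growth measured by CellTiter-Glo luminescence after a minimum 48 h, 37 C compound exposure with 20 nM CPT in Tdp1-knockout DT40 cells stably expressing hTDP1, seeded 400/well; qHTS titration format.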
Active calls of the source: *; ? = inconclusive; . = not tested or not shown; ! = not active in a repeat; [ ] = another dose, or the depositor's remark. Only some compounds are listed: those with a hit (about 17% of all), similar ones and a draw of the others. Unless noted, calls come from the whole dose curve; as a rule, active = well fitted curve in the direction sought with a large enough effect; inconclusive = small, poorly fitted or top-dose-only effect, or another doubt; inactive = no such curve, though single readings can be large; an effect the other way counts as inactive or inconclusive. Potency is the fitted concentration of half-maximal effect.

SMILES | ClpP mod | TDP1 inh | TDP1 cell noCPT | DT40 TDP1 CPT
Fc1ccc(-c2n[nH]c(=S)n2Cc2ccccc2)cc1 | 0% | . | -3% | 13%
O=C(CN1C(=O)NC2(CCCC2)C1=O)N1CCN(S(=O)(=O)c2ccccc2[N+](=O)[O-])CC1 | -2% | . | 4% | -2%
COCc1c(C(=O)N2CCCC(C)C2)cnn1-c1nccc(-c2cc(C)sc2C)n1 (centres undefined) | . | . | -27% | -7%
COc1cc([N+](=O)[O-])cc(/C=N/NC(=O)c2ccc(NC(=O)c3ccc(C)cc3)cc2)c1O | . | -5% | 4.1µM* | 2.9µM*
Cc1c(C(C)(C)O)[nH]c2cc(C(F)(F)F)ccc12 | 4% | . | 13µM* | ?
O=C(NCCCc1nc2ccccc2n1Cc1cccc(Cl)c1)c1ccco1 | 0% | 10% | 23µM* | 16µM*
Cc1ccc2oc(=O)c(-c3nc(-c4cccs4)no3)cc2c1 | -17% | 3% | -3% | -22%
COc1ccc(-n2nc3c(N4CCC(C(=O)NCCc5ccccc5)CC4)nnc(C)c3c2C)cc1 | ? | 0% | ? | ?
COc1ccc(S(=O)(=O)N(C)CC(=O)N2CCN(c3ccc(F)cc3)CC2)cc1OC | 1% | 6% | 22µM* | ?
CCCN(Cc1ccccc1)C(=S)Nc1ccc(OC(F)F)cc1 | 10µM* | 3% | -15% | -16%
CCCCN(CC)CCOc1cccc2ccccc12 | . | 15% | ? | -28%
CC1(C(=O)NS(=O)(=O)c2cccc(Cl)c2)CCN1C(=O)COc1ccc(Cl)cc1 (centres undefined) | 0% | . | 0% | 3%
Cc1ccc(C2(CCN)CCOC(C(C)C)C2)cc1 (centres undefined) | 0% | 1% | ? | 23µM*
CCOc1ccccc1CNC(=O)CCn1c(=O)c2cccn2c2ccc(F)cc21 | -13% | 1% | 16µM* | ?
Cc1ccc(-c2nc(NCCCO)c3ccccc3n2)cc1 | . | 3% | ? | ?
COc1ccccc1NC(=O)Nc1nc(CC(=O)NCc2c(F)cccc2F)cs1 | 1% | -8% | 21µM* | ?
COc1ccccc1-c1nnc(SCc2nc3ccccc3s2)n1C | -3% | 7% | 1% | -11%
c1ccc(-c2onc(-c3ccco3)c2-c2ccc3c(c2)OCO3)cc1 | ? | . | 11µM*! | 10µM*!
CC(=O)Nc1ccc(S(=O)(=O)NCC2CCC(C(=O)N3CC(C)CC(C)C3)CC2)cc1 (centres undefined) | -1% | . | ? | -6%
CCC(=O)N1CCC(C)(C(=O)Nc2ccc(OC)c(OC)c2)C1 (centres undefined) | 1% | . | -6% | -15%
Cc1nc2oc3c(NCC4CCCO4)ncnc3c2c2c1COC(C)(C)C2 (centres undefined) | -3% | 0% | -1% | 0%
CCNc1nc(NCC)nc(-n2cc(C(=O)c3cc(Cl)ccc3O)cn2)n1 | 0% | 1% | 10µM* | ?
COC(=O)N1CCC[C@@]2(CCN(c3ccccn3)C2)C1 | . | . | -16% | 2%
Oc1ccc(C[C@H]2CNCCN2CCC23CC4CC(CC(C4)C2)C3)cc1 | 0% | -7% | 16µM* | 18µM*
O=C(COC(=O)c1ccc(C(F)(F)F)cc1)NC(=O)NC1CCCC1 | 0% | 1% | -9% | -19%
O=C(CN1CCSC1=O)Nc1ccc(N2CCOCC2)cc1 | . | -10% | -19% | 0%
CCn1c(C)c(C)c2cc(C(=O)NCc3ccc(OC)cc3OC)ccc21 | -6% | 8% | 15µM* | 18µM*
CC(C)(C)c1ccc(S(=O)(=O)n2c(CN3CCOCC3)nc3ccccc32)cc1 | 2% | 4% | ? | 21µM*
O=C(Cn1cc[n+](CC(=O)c2ccc(Cl)cc2Cl)c1)c1ccc(Cl)cc1Cl | 1% | -1% | 26µM* | ?
CCOC(=O)c1c(-c2ccc(F)cc2)csc1NC(=O)CCN1CCOCC1 | 1% | . | 21µM* | ?

Screening data: PubChem, National Center for Advancing Translational Sciences (NCATS)
